CtBP-E1A inh: qHTS Assay for Inhibitors of the CtBP/E1A Interaction. CtBP / adenovirus E1A interaction (AlphaScreen). AlphaScreen GST-E1A/His-CtBP binding, 1536-well; active compounds read low. activity change, % (concentration not given with the values). hit rate 0.49% among 340,000; in the data active means activity change below about -65%; inconclusive means mostly about -30% to -63%; further: on the % scale 0 is the no-effect control and ±100 the full control effect
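GST-E1A and His-tagged CtBP (125 nM each as 5X stock) were preincubated with pin-transferred compound for 2 h at 37 °C in the dark, then glutathione donor and nickel acceptor beads were added for 1 h before AlphaScreen reading.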
TGFb SMAD3 inh: qHTS for Inhibitors of TGF-b | HepG2 CAGA-GFP TGF-b/SMAD3 reporter, GFP fluorescence, 18 h; TGF-beta stimulated, 500 pg/mL final | Potency, µM (doses to about 46.1 µM), inactives show at the highest dose activity, negative = inhibition, most hits filed as inhibitors | hit rate 1.2% among 410,000; further: potency means the concentration at half of the fitted maximal effect; on the % scale 0 is the no-effect control and ±100 the full control effect; nearly all actives have a fitted effect of over 65% in size
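Inhibition was scored as loss of TGF-beta-induced (500 pg/mL final, 18 hours, 37 degrees C) GFP in HEPG2 cells carrying a CAGA-GFP reporter, in DMEM with 1% FBS. Well GFP was summed per cell; Activity was normalised to unstimulated and stimulated DMSO wells, then concentration-response fitting.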
Six1-Eya2 blk: qHTS Assay for Inhibitors of the Six1/Eya2 Interaction; activity change, % (no concentration beside the values); hit rate 0.56% among 360,000; AlphaScreen GST-Six1/His-Eya2 binding, biochemical; active compounds read low; AID 651725, 2012; Homeobox protein SIX1 (Homo sapiens) + Protein phosphatase EYA2 (Homo sapiens), …; in the data active means activity change below about -65%; inconclusive means mostly about -30% to -63%; further: on the % scale 0 is the no-effect control and ±100 the full control effect
Target sequence (O00167 whole entry, looked up): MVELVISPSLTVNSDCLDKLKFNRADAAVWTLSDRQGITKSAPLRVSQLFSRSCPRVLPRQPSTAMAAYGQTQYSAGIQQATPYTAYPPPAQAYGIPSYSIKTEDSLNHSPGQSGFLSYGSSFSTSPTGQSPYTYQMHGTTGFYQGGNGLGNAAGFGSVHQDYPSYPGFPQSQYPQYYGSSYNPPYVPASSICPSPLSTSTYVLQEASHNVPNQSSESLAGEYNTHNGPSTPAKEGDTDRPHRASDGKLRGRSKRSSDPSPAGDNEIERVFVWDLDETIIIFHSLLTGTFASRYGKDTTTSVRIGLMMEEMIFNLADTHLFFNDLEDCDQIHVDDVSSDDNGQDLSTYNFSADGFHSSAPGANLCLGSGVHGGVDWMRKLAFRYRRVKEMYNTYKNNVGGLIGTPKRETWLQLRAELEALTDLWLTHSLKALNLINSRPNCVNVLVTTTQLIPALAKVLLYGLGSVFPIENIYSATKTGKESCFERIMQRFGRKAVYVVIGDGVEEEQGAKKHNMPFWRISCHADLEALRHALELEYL
Target sequence (Q15475 whole entry, looked up): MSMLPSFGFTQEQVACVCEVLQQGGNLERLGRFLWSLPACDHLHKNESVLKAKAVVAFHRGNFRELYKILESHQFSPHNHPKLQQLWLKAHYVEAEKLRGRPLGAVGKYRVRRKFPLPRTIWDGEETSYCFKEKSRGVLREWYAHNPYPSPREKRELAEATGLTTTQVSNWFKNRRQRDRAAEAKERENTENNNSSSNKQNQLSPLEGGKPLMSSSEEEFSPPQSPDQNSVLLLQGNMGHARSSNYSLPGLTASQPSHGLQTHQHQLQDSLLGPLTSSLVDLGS
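Compounds are tested against tagged Six1 and Eya2 proteins bridged by glutathione donor and nickel acceptor beads; after a one-hour incubation at 37 °C without light, AlphaScreen emission is recorded.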
ATXN viability: Viability Counterscreen for Primary qHTS for Inhibitors of ATXN expression; S2 cells (HEK-293 line with an ATXN2-luciferase reporter) viability, CellTiter-Fluor protease fluorescence, 24 h; Potency, µM (doses to about 56.7 µM), hits mostly cytotoxic; hit rate 0.49% among 400,000; further: potency means the concentration at half of the fitted maximal effect; nearly all actives have a fitted effect of over 40% in size
HepG2 tox: qHTS for Inhibitors of TGF-b: Cytotox Counterscreen; Potency, µM (top dose mostly 46.1 µM), without a hit: at the highest dose activity change, negative = cytotoxicity, most hits filed as cytotoxic; hit rate 0.76% among 410,000; HepG2 CAGA-GFP viability, ATP luminescence, 18 h; AID 588856, 2011; further: potency means the concentration at half of the fitted maximal effect
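HepG2 CAGA-GFP cells (1000/well, DMEM with 1% FBS) received compound, then TGF-beta at 500 pg/mL final, and were incubated 18 hours at 37 degrees C. Viability was read by CellTiter-Glo luminescence. Media-only wells were set as complete cell-killing and DMSO as no toxicity.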
ATXN2 expr inh: Primary qHTS for Inhibitors of ATXN expression | HEK-293 ATXN2-luciferase reporter, luminescence, 24 h | Potency, µM (doses to about 57 µM), without a hit: at the top dose activity change, negative = inhibition, actives largely listed as inhibitors | hit rate 0.72% among 360,000 | AID 1745845, 2022; further: potency means the concentration at half of the fitted maximal effect; on the % scale 0 is the no-effect control and ±100 the full control effect; nearly all actives have a fitted effect of over 55% in size
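qHTS (up to 57 uM final) was run with 24 h compound exposure of reporter cells at 37 °C. Each well was multiplexed: SteadyGlo luminescence measured ATXN2-luciferase expression after a fluorogenic Gly-Phe-AFC viability readout (25 uM final).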
Active calls of the source: *; ! = a repeat was not active; [ ] = another dose, or the depositor's remark. Only some compounds are listed: those with a hit (about 2.8% of all), similar ones and a draw of the others. Unless noted, the call rests on the fitted dose curve; in most records, active means well fitted curve in the direction sought with a large enough effect; inconclusive means small, poorly fitted or top-dose-only effect, or another doubt; inactive means no such curve, though single readings can be large; an effect the other way counts as inactive or inconclusive.

CCOc1ccc(-c2c(C)n(-c3ccc(OCC)cc3)c3[n+]2CCCCC3)cc1 was read as CtBP-E1A inh 1, TGFb SMAD3 inh 1µM*, Six1-Eya2 blk 5, ATXN viability inactive, HepG2 tox -18% and ATXN2 expr inh inconclusive.
O=C(Nc1ccccc1)N(Cc1ccc2c(c1)OCO2)C1CCN(Cc2ccccc2)CC1 was read as TGFb SMAD3 inh inconclusive, ATXN viability inactive, HepG2 tox -34% and ATXN2 expr inh -4%.
C[n+]1c(-c2ccccc2)c2cc(N)ccc2c2ccc(N)cc21 was read as CtBP-E1A inh inconclusive, TGFb SMAD3 inh 4.5µM*, Six1-Eya2 blk -20, ATXN viability 16µM*, HepG2 tox -17% and ATXN2 expr inh 7.1µM*.
For C[C@]12CCC3C(CCC4=CC(O)CC[C@@]43/C=N/O)C1(O)CCC2C1=CC(=O)OC1 (stereo partly specified) the results were CtBP-E1A inh -8, TGFb SMAD3 inh 7.9µM*, Six1-Eya2 blk -10, ATXN viability inactive, HepG2 tox -53% and ATXN2 expr inh inconclusive.
For Cc1ccccc1CN1CCc2nc(N3CCN(c4ccccn4)CC3)ncc2C1 the results were TGFb SMAD3 inh -28%, ATXN viability inconclusive, HepG2 tox -23% and ATXN2 expr inh -22%.
C[N+]1(C)CCO[C@](O)(c2ccc(-c3ccc([C@]4(O)C[N+](C)(C)CCO4)cc3)cc2)C1 was read as ATXN viability inactive.
For COC(=O)c1ccc(CN2CCN(Cc3ccccc3)CC2)cc1 the results were CtBP-E1A inh -1, TGFb SMAD3 inh -14%, Six1-Eya2 blk -1, ATXN viability inactive, HepG2 tox 47% and ATXN2 expr inh -10%.
O=c1c2ccccc2nc(/C=C/c2ccccc2)n1-c1ccc(O)cc1 was read as CtBP-E1A inh -19, TGFb SMAD3 inh inconclusive, Six1-Eya2 blk -3, ATXN viability inconclusive, HepG2 tox -28% and ATXN2 expr inh -37%.
Screening COc1ccc(CC(N)c2csc(NC(=O)Nc3ccccc3Oc3ccccc3)n2)cc1 (stereo unspecified) returned CtBP-E1A inh -3, TGFb SMAD3 inh inconclusive, Six1-Eya2 blk -8, HepG2 tox 10µM* and ATXN2 expr inh inconclusive.
`COc1ccc2nc(/N=C/c3c(O)n(-c4cccc(Cl)c4)c(=O)[nH]c3=O)sc2c1` gave CtBP-E1A inh inconclusive, TGFb SMAD3 inh inconclusive, Six1-Eya2 blk -71*, ATXN viability inactive, HepG2 tox -12% and ATXN2 expr inh 0%.
Screening CCCc1c(-c2ccccc2F)ncn1CCc1ccccc1OC returned CtBP-E1A inh -6, Six1-Eya2 blk -22, ATXN viability inconclusive and ATXN2 expr inh inconclusive.
Screening OCCN1CCN(CCCN2c3ccccc3Sc3ccc(C(F)(F)F)cc32)CC1 returned CtBP-E1A inh -9, TGFb SMAD3 inh inconclusive, Six1-Eya2 blk 1, ATXN viability inconclusive, HepG2 tox -66% and ATXN2 expr inh 28µM*!.
For C=C1C(=O)OC2CC3(C)OC3CCC(C)=CC(OC(C)=O)C12 (stereo unspecified) the results were CtBP-E1A inh 10, TGFb SMAD3 inh 18µM*, Six1-Eya2 blk 2, HepG2 tox -100% and ATXN2 expr inh inconclusive.
`O=C(N/N=C/C1C(=O)NC(=S)N(c2ccccc2)C1=O)c1cc(Br)c(O)c(Br)c1` (stereo unspecified) gave CtBP-E1A inh -92*, TGFb SMAD3 inh 1%, Six1-Eya2 blk -93*, ATXN viability inactive, HepG2 tox -15% and ATXN2 expr inh -26%.
CC1CCCC(C)N1/N=C/c1c[nH]c2ccc(Br)cc12 (stereo unspecified) was read as CtBP-E1A inh -10, TGFb SMAD3 inh inconclusive, Six1-Eya2 blk -9, ATXN viability inactive, HepG2 tox 18µM* and ATXN2 expr inh -36%.
`CCC(C(=O)Nc1ccccc1C(=O)OC)n1nc(C)c2c(C)n(-c3ccc(C)cc3)nc2c1=O` (stereo unspecified) gave TGFb SMAD3 inh 11µM* and HepG2 tox -15%.
For CCC(=O)[C@@H](C)[C@@H](O)[C@H](C)C[C@@H](C)C1OC(=O)C[C@@]2(O)CC=C(C)C(O2)C(C)=CCCC[C@H](O[C@H]2C[C@@H](OC(N)=O)[C@H](O)[C@@H](C)O2)C=C[C@H](C)C[C@H]1C (stereo partly specified) the results were CtBP-E1A inh -12, Six1-Eya2 blk -13, ATXN viability 14µM* and ATXN2 expr inh -54%.
O=C(Nc1ccc2oc(-c3cccnc3)nc2c1)c1ccc(-c2cccc(Cl)c2)o1 was read as TGFb SMAD3 inh inconclusive and HepG2 tox 5%.
`CN(C)C(=S)SSC(=S)N(C)C` gave CtBP-E1A inh inconclusive, TGFb SMAD3 inh -92%, Six1-Eya2 blk inconclusive, ATXN viability 22µM*, HepG2 tox 0.1µM* and ATXN2 expr inh inconclusive.
For Clc1ccccc1N1CCNCC1 the results were ATXN viability inactive and ATXN2 expr inh 7%.
C=CCn1c(O)c(C(C)=NCc2cc(OC)cc(OC)c2)c(=O)[nH]c1=O was read as CtBP-E1A inh 0, TGFb SMAD3 inh -10%, Six1-Eya2 blk -2, ATXN viability inactive, HepG2 tox 7.1µM* and ATXN2 expr inh inconclusive.
Screening COc1cccc(CN(C)C[C@@H]2OCc3ccccc3-c3c(n(C)c4ccccc34)C(=O)N([C@@H](C)CO)C[C@H]2C)c1 returned CtBP-E1A inh 20, TGFb SMAD3 inh inconclusive, Six1-Eya2 blk 24, ATXN viability 28µM*, HepG2 tox 20µM* and ATXN2 expr inh inconclusive.
For CCc1ccccc1NC(=O)NNS(=O)(=O)c1cc(C)ccc1C the results were CtBP-E1A inh 4, TGFb SMAD3 inh 85%, Six1-Eya2 blk 8, ATXN viability inactive, HepG2 tox 0% and ATXN2 expr inh -11%.
Screening C[C@@H]1CNC(=O)c2c(C(=O)Nc3ccc(CNC(=O)OC(C)(C)C)cc3)ncn21 returned CtBP-E1A inh inconclusive, TGFb SMAD3 inh inconclusive, Six1-Eya2 blk -23, ATXN viability inconclusive, HepG2 tox -19% and ATXN2 expr inh inconclusive.
`COc1cc2c3cc1Oc1cc(ccc1O)C[C@@H]1c4c(cc(OC)c(O)c4Oc4ccc(cc4)C[C@H]3N(C)CC2)CCN1C` gave CtBP-E1A inh 8, TGFb SMAD3 inh 1%, Six1-Eya2 blk 1, ATXN viability 4µM*, HepG2 tox -5% and ATXN2 expr inh inconclusive.
Screening CCCCCCCCCCCCCCCC[N+](C)(C)C returned CtBP-E1A inh 8, TGFb SMAD3 inh inconclusive, Six1-Eya2 blk 11, ATXN viability inconclusive, HepG2 tox -106% and ATXN2 expr inh 32µM*!.
